Laboratory results published in PubChem BioAssay (NCI).
The panel holds about 83,000 compounds, 20% with a hit somewhere; the sample as a whole holds those more often.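 In brief: 96-well plates, 48 h treatment, single concentration, percent growth endpoint.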 Calls of active or inactive are those of the source. The calls were made as follows: active = growth percent below 10; inactive = the rest.

Key:
Experiment in all cases: NCI-60 one-dose screen, 48 h (100 = growth as untreated, 0 = no growth, -100 = all killed)
Details in all cases: 10 µM unless noted
NCI-H23 lung = test system: NCI-H23 lung
NCI-H226 lung = test system: NCI-H226 lung
NCI-H322M lung = test system: NCI-H322M lung
HOP-62 NSCLC = test system: HOP-62 NSCLC
NCI-H460 lung = test system: NCI-H460 lung
HOP-92 NSCLC = test system: HOP-92 NSCLC
NCI-H522 lung = test system: NCI-H522 lung
A549/ATCC NSCLC = test system: A549/ATCC NSCLC
786-0 renal = test system: 786-0 renal
COLO 205 colon = test system: COLO 205 colon

Measured: growth

Cc1cc(N(CCNc2ccnc3cc(Cl)ccc23)Cc2ccc3c(c2)OCO3)nc(N2CCCC2)n1
active: HOP-62 NSCLC -25.8% | NCI-H460 lung -9.96% | NCI-H522 lung -28.7% | A549/ATCC NSCLC 8.39% | 786-0 renal -92% | COLO 205 colon -78.2%
inactive: NCI-H23 lung 20.8% | NCI-H226 lung 65.4% | NCI-H322M lung 13.5% | HOP-92 NSCLC 60.5%

C=CC(=O)Nc1cc(Nc2nccc(-c3cn(C)c4ccccc34)n2)c(OC)cc1N(C)CCN(C)C
active: NCI-H23 lung 8.43% | NCI-H226 lung -50.5% | NCI-H322M lung -5.77% | HOP-62 NSCLC -23.9% | NCI-H460 lung -54.8% | HOP-92 NSCLC -15.8% | NCI-H522 lung -68.6% | A549/ATCC NSCLC -43.5% | 786-0 renal -87.9% | COLO 205 colon -81.1%

CCCCCC(=O)OCc1ccc(Cl)c(Cl)c1
inactive: NCI-H23 lung 96.2% | NCI-H226 lung 100% | NCI-H322M lung 96.3% | HOP-62 NSCLC 101% | NCI-H460 lung 107% | HOP-92 NSCLC 109% | NCI-H522 lung 97.5% | A549/ATCC NSCLC 103% | 786-0 renal 104% | COLO 205 colon 106%

Cc1[nH]n(C(N)=S)c(=O)c1N=Nc1ccc(S(=O)(=O)Nc2ccncn2)cc1
inactive: NCI-H23 lung 102% | NCI-H226 lung 93.4% | NCI-H322M lung 128% | HOP-62 NSCLC 103% | NCI-H460 lung 100% | HOP-92 NSCLC 16.4% | NCI-H522 lung 99.7% | A549/ATCC NSCLC 101% | 786-0 renal 103% | COLO 205 colon 112%

CNC(=O)c1cc(Oc2cccc3nc(Nc4ccc(Cl)c(F)c4)ccc23)ccn1
inactive: NCI-H23 lung 62.4% | NCI-H226 lung 43.4% | NCI-H322M lung 78.8% | HOP-62 NSCLC 34.8% | NCI-H460 lung 60.6% | NCI-H522 lung 52.7% | A549/ATCC NSCLC 61.3% | 786-0 renal 41.7% | COLO 205 colon 84.3%
active: HOP-92 NSCLC 9.48%

COc1ccc(C2OC(c3cc(-c4cc5ccccc5o4)nn3-c3ccccc3)=NN2C(C)=O)cc1 (stereo not given)
inactive: NCI-H23 lung 92.5% | NCI-H226 lung 91% | NCI-H322M lung 97.9% | HOP-62 NSCLC 91.4% | NCI-H460 lung 104% | HOP-92 NSCLC 74.1% | NCI-H522 lung 83.4% | A549/ATCC NSCLC 102% | 786-0 renal 92.9% | COLO 205 colon 103%

NC(=O)c1c(OCc2c(F)cc(Br)cc2F)nsc1NC(=O)NCCCCN1CCCC1
active: NCI-H226 lung 9.08% | HOP-62 NSCLC -29.7% | NCI-H460 lung -23.1% | HOP-92 NSCLC -1.17% | NCI-H522 lung -61.8% | A549/ATCC NSCLC -15.6% | 786-0 renal -57.2% | COLO 205 colon -78.7%
inactive: NCI-H23 lung 21.2% | NCI-H322M lung 15.4%

CO[C@@H](C)Cn1c(=O)n(C)c2cnc3ccc(-c4cncc(C(C)(C)O)c4)cc3c21
active: NCI-H23 lung -2.1% | NCI-H226 lung -12.7% | NCI-H322M lung -15.2% | HOP-62 NSCLC -14.5% | NCI-H460 lung 5.83% | HOP-92 NSCLC -24% | NCI-H522 lung 3.46% | A549/ATCC NSCLC -11.7% | 786-0 renal -11.1% | COLO 205 colon -24.6%

C=CCN(/C=C1/C(=O)O[C@H](COC)[C@@]2(C)C1=C(O)C(=O)C1=C2[C@H](OC(C)=O)C[C@]2(C)C(=O)CC[C@@H]12)CC=C
inactive: NCI-H23 lung 36.7% | NCI-H226 lung 24% | HOP-62 NSCLC 16.5% | NCI-H460 lung 11.2% | NCI-H522 lung 13.5% | COLO 205 colon 17.7%
active: NCI-H322M lung -15.1% | HOP-92 NSCLC -3.58% | A549/ATCC NSCLC 4.59% | 786-0 renal 4.54%

Cc1nc(N)sc1-c1ccnc(Nc2ccc(N3CCOCC3)cc2)n1
inactive: NCI-H23 lung 43.1% | NCI-H226 lung 35.6% | NCI-H322M lung 51.4% | HOP-62 NSCLC 11.4% | NCI-H460 lung 15.9% | HOP-92 NSCLC 34.9% | NCI-H522 lung 11.6% | A549/ATCC NSCLC 21.9% | 786-0 renal 34.5%
active: COLO 205 colon 1.1%

Cc1cc(N(CCNc2ccnc3cc(Cl)ccc23)Cc2ccc3c(c2)OCO3)nc(N2CCN(C)CC2)n1
active: HOP-62 NSCLC 0.334% | HOP-92 NSCLC -10.2% | NCI-H522 lung 7.7% | 786-0 renal -6.41% | COLO 205 colon -67.1%
inactive: NCI-H23 lung 56.6% | NCI-H226 lung 75.7% | NCI-H322M lung 41.5% | NCI-H460 lung 18.2% | A549/ATCC NSCLC 26%

Cc1cc(C(O)CN(C)C)cc2c1ccc1cc(C(C)C)ccc12 (stereo not given)
inactive: NCI-H23 lung 30.1% | NCI-H226 lung 33.6% | HOP-62 NSCLC 50.2% | A549/ATCC NSCLC 32.9% | 786-0 renal 14.5%
active: NCI-H322M lung -10.1% | NCI-H460 lung -35.7% | HOP-92 NSCLC 5.86% | NCI-H522 lung -25% | COLO 205 colon -78.1%

COc1cc2c(cc1OCCCCCN1CCN(c3ncnc4ccccc34)CC1)N=CC1CCCN1C2=O (stereo not given)
active: NCI-H23 lung 3.3% | NCI-H226 lung -58.2% | NCI-H322M lung -0.115% | HOP-62 NSCLC -22.4% | NCI-H460 lung 5.35% | HOP-92 NSCLC -63.8% | NCI-H522 lung -55.4% | A549/ATCC NSCLC 1.13% | 786-0 renal -9.08% | COLO 205 colon -46.1%

O=C(Nc1ccc(Nc2ncnc3sc4c(c23)CCOC4)cc1)Nc1ccc(Cl)c(C(F)(F)F)c1
inactive: NCI-H23 lung 86% | NCI-H226 lung 103% | NCI-H322M lung 102% | HOP-62 NSCLC 116% | NCI-H460 lung 99.7% | HOP-92 NSCLC 89% | NCI-H522 lung 66.5% | A549/ATCC NSCLC 99.3% | 786-0 renal 107% | COLO 205 colon 104%
